From PubChem BioAssay (Tox21)
Records with an inconclusive call do not appear. Some structures have more than one record in an assay (separate samples or runs), and their calls can disagree. The source made the active and inactive calls. Unless noted, the call rests on the fitted dose curve; in most records, active means well fitted curve in the direction sought with a large enough effect in the repeat runs; inconclusive means weak or mixed curves; inactive means no such curve, though single readings can be large; an effect the other way counts as inactive or inconclusive.

What was measured:
[1] = biological target: Estrogen receptor (Homo sapiens) (UniProt P03372); assay: qHTS assay to identify small molecule antagonists of the estrogen receptor alpha (ER-alpha) signaling pathway using the BG1 cell line in the presence of 0.1 nM 17-beta-estradiol (AID 1259244); conditions: VM7Luc4E2 (BG1) ERE-luciferase, antagonist mode, 0.1 nM E2, 22 h; series mostly up to 92.4 µM; further: nearly all actives have a fitted effect of over 50% in size; further: potency means the concentration at half of the fitted maximal effect
Sequence of Estrogen receptor (Homo sapiens) (P03372 whole entry, looked up): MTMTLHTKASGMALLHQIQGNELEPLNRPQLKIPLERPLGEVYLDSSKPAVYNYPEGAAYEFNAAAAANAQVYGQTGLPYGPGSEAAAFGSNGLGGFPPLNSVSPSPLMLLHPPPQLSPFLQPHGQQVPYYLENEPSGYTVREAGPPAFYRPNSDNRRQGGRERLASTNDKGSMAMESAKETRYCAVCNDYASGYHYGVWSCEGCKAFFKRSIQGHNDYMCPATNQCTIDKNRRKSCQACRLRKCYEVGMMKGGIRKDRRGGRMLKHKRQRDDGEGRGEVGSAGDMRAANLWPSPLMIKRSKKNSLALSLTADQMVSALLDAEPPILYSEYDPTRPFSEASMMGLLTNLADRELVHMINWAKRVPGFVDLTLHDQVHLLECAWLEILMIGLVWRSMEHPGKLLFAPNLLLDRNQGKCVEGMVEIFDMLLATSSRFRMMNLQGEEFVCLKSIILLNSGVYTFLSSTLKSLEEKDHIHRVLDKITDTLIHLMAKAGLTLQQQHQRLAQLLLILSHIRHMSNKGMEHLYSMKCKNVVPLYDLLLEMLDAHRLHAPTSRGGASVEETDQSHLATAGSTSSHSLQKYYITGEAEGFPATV
How it was run: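 Antagonist mode: compounds in DMSO are pinned onto VM7Luc4E2 reporter cells, 0.1 nM final 17beta-estradiol is added, and after 22 h at 37C luciferase luminescence is measured with ONE-Glo.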

[2] = qHTS assay to identify small molecule HDAC inhibitors (AID 1259364); conditions: HCT-116 HDAC-Glo I/II luminescence, 2 h; series mostly up to 92.4 µM; further: potency means the concentration at half of the fitted maximal effect;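 further: wild-type HCT-116 cells with endogenous class I/II HDAC activity; nearly all actives have a fitted effect of over 45% in size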
How it was run: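 Cells (HCT-116, wild type) are seeded at 1,500 per well, incubated overnight, treated with compound in DMSO for 2 hr, then developed with HDAC-Glo I/II reagent for 30 min at room temperature.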

[3] = qHTS assay to identify small molecule HDAC inhibitors - cell viability counter screen (AID 1259365); conditions: HCT-116 viability, CellTiter-Glo ATP luminescence, 2 h; series mostly up to 92.4 µM; further: nearly all actives have a fitted effect of over 50% in size
How it was run: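 Cytotoxicity was gauged in wild-type HCT-116 cells after a brief 2hr treatment with DMSO-dissolved compounds at 37C and 5% CO2, using CellTiter-Glo luminescence developed for 30min at room temperature.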

[4] = qHTS assay to identify small molecule agonists of the sonic hedgehog signaling (Shh) pathway (AID 1259368; calls by dose curve;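 further: NIH/3T3-derived 3T3Gli1-Luc cells carrying a stable Gli1-driven firefly luciferase reporter; nearly all actives have a fitted effect of over 15% in size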); conditions: NIH/3T3 Gli1-Luc reporter, luciferase, 24 h; series mostly up to 92.4 µM
How it was run: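 Cells of a mouse NIH/3T3 clone stably expressing luciferase under the Gli1 transcriptional response element are exposed to test chemicals for 24 hr at 37 C. Pathway activation is detected as a rise in luminescence.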

[5] = qHTS assay to identify small molecule antagonists of the sonic hedgehog signaling (Shh) pathway (AID 1259369; calls by dose curve; further: nearly all actives have a fitted effect of over 45% in size; further: potency means the concentration at half of the fitted maximal effect); conditions: NIH/3T3 Gli1-Luc reporter, Shh antagonist, luminescence 24 h; series mostly up to 92.4 µM
How it was run: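 Cells are plated and held 4hr at 37 C, compounds (DMSO) are pinned in, conditioned medium is added to stimulate the pathway, and after 24hr luciferase reagent is added for 30min before luminescence is read.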

[6] = qHTS assay to identify small molecule agonists of the estrogen receptor beta (ER-beta) signaling pathway - cell viability counter screen (AID 1259380); conditions: ER-beta-bla HEK293T viability, CellTiter-Glo luminescence, 16 h; series mostly up to 92.4 µM; further: nearly all actives have a fitted effect of over 30% in size; further: potency means the concentration at half of the fitted maximal effect
How it was run: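 Cytotoxicity is measured in parallel with the reporter screen: after 16 hr compound exposure at 37C and a 2 hr LiveBLAzer step, CellTiter-Glo is added to the same ER-beta-UAS-bla HEK293T wells and luminescence read after 30 min.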

[7] = qHTS assay to identify small molecule antagonists of the estrogen receptor beta (ER-beta) signaling pathway - cell viability counter screen (AID 1259382); conditions: ER-beta-UAS-bla HEK293T viability, CellTiter-Glo luminescence, 16 h; series mostly up to 92.4 µM; further: nearly all actives have a fitted effect of over 55% in size; further: potency means the concentration at half of the fitted maximal effect
How it was run: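 Cytotoxicity counter screen multiplexed with the beta-lactamase antagonist assay: GripTite HEK293T ER-beta-bla cells were treated 16 hr with test chemicals in the presence of 1nM 17-beta-estradiol, and viability was measured by CellTiter-Glo.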

[8] = qHTS assay to identify small molecule agonists or antagonists of the thyroid stimulating hormone receptor (TSHR) signaling pathway - wild type cell line counter screen (AID 1259384; calls by dose curve); conditions: HEK293 wild type, cAMP HTRF counter-screen, stronger effect = higher value; series mostly up to 92.4 µM
How it was run: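 Counter screen in untransfected Hek293: compounds (15-point titration, triplicate) plus phosphodiesterase inhibitor Ro20-1724 added after 18 h plating; 30 min RT. Intracellular cAMP via competitive d2/cryptate immunoassay, 1 h incubation.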

[9] = biological target: Thyrotropin receptor (Homo sapiens) (UniProt P16473); assay: qHTS assay to identify small molecule antagonists of the thyroid stimulating hormone receptor (TSHR) signaling pathway (AID 1259385; calls by dose curve; further: nearly all actives have a fitted effect of over 20% in size; further: potency means the concentration at half of the fitted maximal effect); conditions: TSHR-HEK293 cAMP HTRF, TSH-stimulated antagonist mode; series mostly up to 92.4 µM
Sequence of Thyrotropin receptor (Homo sapiens) (P16473 whole entry, looked up): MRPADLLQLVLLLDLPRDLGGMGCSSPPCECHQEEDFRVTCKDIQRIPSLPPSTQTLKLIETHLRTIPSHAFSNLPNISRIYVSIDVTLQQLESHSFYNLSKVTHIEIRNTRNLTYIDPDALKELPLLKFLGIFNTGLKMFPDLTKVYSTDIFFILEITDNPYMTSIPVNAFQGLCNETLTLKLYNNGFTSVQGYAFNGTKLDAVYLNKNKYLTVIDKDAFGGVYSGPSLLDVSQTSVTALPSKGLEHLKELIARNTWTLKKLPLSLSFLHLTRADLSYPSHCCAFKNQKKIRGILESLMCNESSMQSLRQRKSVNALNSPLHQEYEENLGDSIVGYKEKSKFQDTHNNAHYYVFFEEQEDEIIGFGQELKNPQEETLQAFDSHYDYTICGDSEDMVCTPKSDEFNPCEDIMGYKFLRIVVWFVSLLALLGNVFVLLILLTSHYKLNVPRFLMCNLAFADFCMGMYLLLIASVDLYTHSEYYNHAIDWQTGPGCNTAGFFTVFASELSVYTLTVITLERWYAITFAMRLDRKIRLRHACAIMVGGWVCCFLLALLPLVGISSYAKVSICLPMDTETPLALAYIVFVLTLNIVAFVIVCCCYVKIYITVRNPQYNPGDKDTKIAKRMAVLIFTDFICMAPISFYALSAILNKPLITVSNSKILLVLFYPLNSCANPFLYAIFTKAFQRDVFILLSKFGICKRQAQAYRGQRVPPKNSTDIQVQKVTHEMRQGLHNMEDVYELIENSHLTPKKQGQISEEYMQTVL
How it was run: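 Antagonist mode: compound-treated TSHR-expressing HEK293 cells were stimulated with 1.5 ng/mL TSH (final) in presence of Ro20-1724 for 30 min at RT. HTRF cAMP detection after 1 h; each compound tested at 15 concentrations, triplicate.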

[10] = biological target: Androgen receptor (Homo sapiens) (UniProt P10275); assay: qHTS assay to identify small molecule antagonists of the androgen receptor (AR) signaling pathway using the MDA cell line in the presence of 0.5 nM R1881 (AID 1259243); conditions: MDA-kb2 MMTV-luciferase, R1881 0.5 nM, 16 h; series mostly up to 92.4 µM; further: nearly all actives have a fitted effect of over 50% in size; further: potency means the concentration at half of the fitted maximal effect
Sequence of Androgen receptor (Homo sapiens) (P10275 whole entry, looked up): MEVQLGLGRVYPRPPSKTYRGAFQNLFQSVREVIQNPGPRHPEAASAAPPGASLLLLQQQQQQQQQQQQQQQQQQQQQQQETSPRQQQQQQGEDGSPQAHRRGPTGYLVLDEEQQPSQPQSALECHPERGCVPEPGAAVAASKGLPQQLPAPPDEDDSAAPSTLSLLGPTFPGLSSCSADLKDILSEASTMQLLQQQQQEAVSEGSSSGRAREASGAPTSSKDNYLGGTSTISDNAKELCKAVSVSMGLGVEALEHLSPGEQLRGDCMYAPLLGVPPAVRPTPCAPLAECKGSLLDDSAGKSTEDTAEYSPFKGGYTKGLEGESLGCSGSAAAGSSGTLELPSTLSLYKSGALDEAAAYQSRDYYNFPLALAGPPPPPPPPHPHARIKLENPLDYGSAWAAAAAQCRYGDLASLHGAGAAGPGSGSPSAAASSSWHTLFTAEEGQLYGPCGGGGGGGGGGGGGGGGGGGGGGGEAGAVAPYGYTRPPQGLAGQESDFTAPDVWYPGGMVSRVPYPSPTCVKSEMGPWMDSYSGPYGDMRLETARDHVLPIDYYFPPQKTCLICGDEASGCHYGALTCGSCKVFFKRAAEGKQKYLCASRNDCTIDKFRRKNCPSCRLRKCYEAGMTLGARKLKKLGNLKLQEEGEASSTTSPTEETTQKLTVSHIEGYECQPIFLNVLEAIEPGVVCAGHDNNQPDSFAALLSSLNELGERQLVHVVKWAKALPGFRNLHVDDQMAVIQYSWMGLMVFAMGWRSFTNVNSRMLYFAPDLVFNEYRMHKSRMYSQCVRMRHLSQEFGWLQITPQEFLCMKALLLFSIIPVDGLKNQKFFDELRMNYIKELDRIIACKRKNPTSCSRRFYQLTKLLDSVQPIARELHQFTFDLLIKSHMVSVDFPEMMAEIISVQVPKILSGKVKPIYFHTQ
How it was run: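 Stably transfected MDA-kb2 cells express luciferase from an MMTV promoter bearing both AR and GR response elements. Compounds plus 0.5 nM R1881 (final) were incubated 16 hr at 37C without CO2, then luminescence measured.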

[11] = biological target: Androgen receptor (Homo sapiens) (UniProt P10275); assay: qHTS assay to identify small molecule agonists of the androgen receptor (AR) signaling pathway in the presence of an antagonist (AID 1259381; calls by dose curve; further: nearly all actives have a fitted effect of over 15% in size; further: potency means the concentration at half of the fitted maximal effect); conditions: MDA-kb2 MMTV-luciferase, AR agonist + nilutamide, 16 h; series mostly up to 92.4 µM
How it was run: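 Agonist-mode confirmation screen: human MDA-kb2 cells stably expressing luciferase under an MMTV promoter bearing AR and GR response elements, co-treated with 3.0uM nilutamide (final). Luminescence measured after 16hr compound incubation.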

[12] = qHTS assay to identify small molecule agonists of the sonic hedgehog signaling (Shh) pathway - cell viability counter screen (AID 1259366); conditions: NIH/3T3 Gli1-Luc viability, CellTiter-Fluor, 24 h; series mostly up to 92.4 µM; further: nearly all actives have a fitted effect of over 50% in size; further: potency means the concentration at half of the fitted maximal effect
How it was run: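 Stable Gli1-Luc NIH/3T3 clone, 2,000 cells/well. Compound exposure 24hr at 37C. Read-out: CellTiter-Fluor fluorescence.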

[13] = qHTS assay to identify small molecule antagonists of the sonic hedgehog signaling (Shh) pathway - cell viability counter screen (AID 1259367); conditions: NIH/3T3 Gli1-Luc viability, CellTiter-Fluor, 24 h; series mostly up to 42.5 µM; further: nearly all actives have a fitted effect of over 55% in size; further: potency means the concentration at half of the fitted maximal effect
How it was run: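 CellTiter-Fluor signal in conditioned medium-stimulated 3T3 Gli1-Luc cells, 23 hr compound exposure, 37C.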

[14] = qHTS assay to identify small molecule agonists of the androgen receptor (AR) signaling pathway in the presence of an antagonist - cell viability counter screen (AID 1259379); conditions: MDA-kb2 viability, CellTiter-Fluor, 16 h; series mostly up to 92.4 µM; further: nearly all actives have a fitted effect of over 25% in size; further: potency means the concentration at half of the fitted maximal effect
How it was run: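 Cytotoxicity is assessed by CellTiter-Fluor in MDA-kb2 cells carrying an MMTV-driven luciferase reporter. Cells receive 3.0uM nilutamide plus compounds at 15 concentrations and incubate 16 hr at 37C without CO2 before fluorescence reading.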

[15] = biological target: Estrogen receptor (Homo sapiens) (UniProt P03372); assay: qHTS assay to identify small molecule agonists of the estrogen receptor alpha (ER-alpha) signaling pathway in the presence of an antagonist (AID 1259383; calls by dose curve; further: top concentration of the series differs between compounds; nearly all actives have a fitted effect of over 15% in size); conditions: VM7Luc4E2 cells, ERE-luciferase, +ICI-182,780, 22 h; series mostly up to 92.4 µM
How it was run: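 Agonist-mode confirmation in the presence of the ER antagonist ICI-182,780 at 10.0nM final. Breast-derived VM7Luc4E2 reporter cells were exposed to compounds for 22hr, and ERE-driven luciferase was quantified by luminescence.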

[16] = biological target: Estrogen receptor beta (Homo sapiens) (UniProt Q92731); assay: qHTS assay to identify small molecule agonists of the estrogen receptor beta (ER-beta) signaling pathway (AID 1259377; active means well fitted activation curve with a large enough effect in the signal ratio in the repeat runs, not every such curve was filed as active; the % refers to the signal ratio); conditions: ER-beta-UAS-bla HEK293T, beta-lactamase FRET ratio, 16 h; series mostly up to 92.4 µM
Sequence of Estrogen receptor beta (Homo sapiens) (Q92731 whole entry, looked up): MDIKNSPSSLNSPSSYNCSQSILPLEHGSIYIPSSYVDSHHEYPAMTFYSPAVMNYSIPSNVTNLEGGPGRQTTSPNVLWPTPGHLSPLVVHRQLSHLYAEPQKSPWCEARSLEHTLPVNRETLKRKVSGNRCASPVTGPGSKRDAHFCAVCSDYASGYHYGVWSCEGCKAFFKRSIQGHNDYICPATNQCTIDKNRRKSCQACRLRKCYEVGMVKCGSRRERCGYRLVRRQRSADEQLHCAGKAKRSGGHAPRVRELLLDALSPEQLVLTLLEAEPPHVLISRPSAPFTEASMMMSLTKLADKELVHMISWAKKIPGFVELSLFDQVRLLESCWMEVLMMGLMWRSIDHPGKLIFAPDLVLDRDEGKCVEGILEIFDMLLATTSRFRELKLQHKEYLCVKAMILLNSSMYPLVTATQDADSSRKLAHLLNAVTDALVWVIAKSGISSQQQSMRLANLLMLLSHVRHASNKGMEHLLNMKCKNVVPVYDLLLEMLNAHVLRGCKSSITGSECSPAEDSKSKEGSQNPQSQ
How it was run: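 Measured by fluorescence intensity from a B/G FRET beta-lactamase substrate (2 h, room temperature) in ER-beta-UAS-bla HEK293T cells treated with DMSO-dissolved compounds for 16 hr at 37C and 5% CO2.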

[17] = biological target: Estrogen receptor beta (Homo sapiens) (UniProt Q92731); assay: qHTS assay to identify small molecule antagonists of the estrogen receptor beta (ER-beta) signaling pathway (AID 1259378; active means well fitted inhibition curve with a large enough effect in the signal ratio in the repeat runs, not every such curve was filed as active; the % refers to the signal ratio; further: potency means the concentration at half of the fitted maximal effect); conditions: ER-beta-UAS-bla HEK293T, beta-lactamase FRET ratio, 16 h; series mostly up to 92.4 µM
How it was run: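 Antagonist mode: compounds added to beta-lactamase reporter HEK293T ER-beta-UAS cells stimulated with E2 (1nM final), 16 hr at 37C. LiveBLAzer B/G FRET substrate, 2 hours room temperature, fluorescence read-out.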

[18] = qHTS assay to identify small molecule phospholipidosis (PLD) inducers (AID 1259344; active means well fitted curve in the direction sought with a large enough effect; an effect the other way counts as inactive or inconclusive); conditions: HepG2 phospholipidosis, LipidTOX Red imaging, 24 h; series mostly up to 38.3 µM
How it was run: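 Accumulated phospholipid, stained red by LipidTOX during 24 h compound treatment of HepG2 cells at 37 C, is quantified from images as pit number and intensity, normalised per cell using Hoechst-stained nuclei.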

[19] = qHTS assay to identify small molecule antagonists of the androgen receptor (AR) signaling pathway using the MDA cell line in the presence of 0.5 nM R1881 - cell viability counter screen (AID 1259242); conditions: MDA-kb2 viability, CellTiter-Fluor protease fluorescence, 16 h; series mostly up to 92.4 µM; further: potency means the concentration at half of the fitted maximal effect; nearly all actives have a fitted effect of over 45% in size
How it was run: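 Steps: plate MDA-kb2 cells, rest 5 hr at 37C without CO2; pin in compounds in DMSO; add R1881 to 0.5 nM final; incubate 16 hr; add CellTiter-Fluor, 30 min; read fluorescence.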

Measured: Potency

CCCCCCCCCCCCc1ccc(O)cc1
inactive: [2] | [3] | [4] | [5] | [8] | [9]
active: [1] 61.1 µM | [6] 43.3 µM | [7] 48.6 µM

Nc1ccc2c3c(cccc13)-c1ccccc1-2
inactive: [10] | [1] | [2] | [3] | [4] | [5] | [8] | [9]
active: [6] 49.1 µM | [11] 49.1 µM | [7] 49.1 µM

O=[N+]([O-])c1cc(Cl)c(Cl)c(Cl)c1Cl
active: [12] 24.2 µM | [14] 24.2 µM
inactive: [2] | [3] | [13] | [4] | [5] | [6] | [7] | [8] | [9]

CCN(CCC#N)c1ccc(N=Nc2c(Cl)cc([N+](=O)[O-])cc2Cl)cc1
active: [14] 17.2 µM
inactive: [1] | [2] | [3] | [4] | [5] | [15] | [8] | [9]

Clc1ccccc1C(c1ccccc1)(c1ccccc1)n1ccnc1
inactive: [2] | [3] | [4] | [16] | [15] | [8]
30.6 µM (active) and inactive: [14]
active: [12] 13.7 µM | [13] 13.7 µM | [5] 13.3 µM | [17] 8.41 µM | [6] 17.2 µM | [7] 15.4 µM | [9] 54.5 µM
24.3 µM (active) and inactive: [1]

CC1=C(C(=O)OC(C)C)C(c2cccc([N+](=O)[O-])c2)C(C(=O)OC2CN(C(c3ccccc3)c3ccccc3)C2)=C(N)N1 (centres undefined)
inactive: [18] | [2] | [3] | [4] | [8] | [9]
active: [12] 23.7 µM | [13] 26.6 µM | [5] 29.8 µM | [17] 16.8 µM | [6] 29.8 µM

Nc1nc2ccccc2n1Cc1ccc(F)cc1
active: [10] 7.5 µM | [1] 10.6 µM | [14] 26.6 µM
not listed: [5] | [6] | [16] | [17] | [18] | [19]
inactive: all other assays above

Cc1ccc(O)c2ncccc12
inactive: [18] | [2] | [3] | [4] | [11] | [15] | [8] | [9]
active: [10] 10.6 µM | [1] 11.9 µM | [12] 1.33 µM | [13] 1.33 µM | [5] 0.531 µM

CCCCc1oc2ccc(NS(C)(=O)=O)cc2c1C(=O)c1ccc(OCCCN(CCCC)CCCC)cc1
inactive: [18] | [2] | [3] | [4] | [8]
active: [12] 21.1 µM | [13] 26.6 µM | [5] 2.98 µM | [14] 21.1 µM | [6] 11.9 µM | [9] 29.8 µM

CC1=C(/C=C/C(C)=C/C=C/C(C)=C/C=O)C(C)(C)CCC1
inactive: [2] | [4] | [8]
active: [19] 60.8 µM | [12] 30.5 µM | [13] 60.8 µM | [5] 15.3 µM | [14] 60.8 µM | [6] 24.2 µM

O=C(NO)C1(NS(=O)(=O)c2ccc(Oc3ccc(F)cc3)cc2)CCOCC1
active: [1] 61.1 µM
not listed: [10] | [11] | [12] | [14] | [17] | [18] | [19]
inactive: all other assays above

NC(=O)N1C(=O)C(C(=O)c2cc(Cl)cs2)c2cc(F)c(Cl)cc21 (centres undefined)
active: [12] 27.3 µM | [13] 27.3 µM | [5] 6.86 µM | [17] 17.2 µM | [14] 7.7 µM | [6] 30.6 µM | [7] 30.6 µM
not listed: [1] | [16] | [18] | [19]
inactive: all other assays above

CC(C)(C)CC(C)(C)c1ccc(O)c(Cc2ccc(Cl)cc2Cl)c1
inactive: [18] | [2] | [4] | [11] | [15] | [8] | [9]
active: [10] 29.8 µM | [1] 33.5 µM | [6] 11.9 µM

On1ccccc1=S
inactive: [3] | [4] | [8] | [9]
active: [2] 12.1 µM | [12] 1.71 µM | [13] 3.03 µM | [5] 0.762 µM | [17] 0.428 µM | [6] 0.539 µM
